Data from PubChem BioAssay (EPA / NIEHS).
Active and inactive are the calls of the source. How the source made its calls: active means hit-call score of the fitted dose curve at least 0.9, where 1 is the maximum; inactive means score below 0.9.

Assays:
Conditions in all cases: mRNA level, 48 h; actives raise or lower the signal
[1] = read-out: HGF (gene 3082); assay: LTEA_HepaRG_HGF: Life Technologies and Expression Analysis (LTEA) Assay for Hepatocyte Growth Facto (HGF) using HepaRG (AID 2283505)
Procedure, shortened: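 HepaRG, 48 h dosing, 8-pt half-log series from 100 uM in 0.5% DMSO, duplicates. Readout: TaqMan qRT-PCR of HGF mRNA, housekeeping-normalized; bidirectional curve fit vs DMSO baseline.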

[2] = read-out: Insulin Like Growth Factor 1 (IGF1), IGF1 (gene 3479); assay: LTEA_HepaRG_IGF1: Life Technologies and Expression Analysis (LTEA) Assay for Insulin Like Growth Factor 1 (IGF1) using HepaRG (AID 2283506)
Procedure, shortened: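 HepaRG, plated 48 h, then switched to serum-free induction media; test chemical 8-pt half-log from 100 uM (0.5% DMSO), duplicate, 48 h. Lysis in RLT, TaqMan qRT-PCR, norm. ACTB/GAPDH/POLR2A. Bidirectional fit vs DMSO.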

[3] = read-out: Intercellular Adhesion Molecule 1 (ICAM1), ICAM1 (gene 3383); assay: LTEA_HepaRG_ICAM1: Life Technologies and Expression Analysis (LTEA) Assay for Intercellular Adhesion Molecule 1 (ICAM1) using HepaRG (AID 2283507)
Procedure, shortened: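 HepaRG, 48 h exposure, 8-pt half-log series from 100 uM, 0.5% DMSO vehicle, duplicates. Readout: TaqMan qRT-PCR mRNA, housekeeping-normalized (ACTB/GAPDH/POLR2A). Bidirectional curve fit vs DMSO baseline.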

[4] = read-out: Insulin-like growth factor-binding protein 1 (IGFBP1), IGFBP1 (gene 3484); assay: LTEA_HepaRG_IGFBP1: Life Technologies and Expression Analysis (LTEA) Assay for Insulin-like growth factor-binding protein 1 (IGFBP1) using HepaRG (AID 2283508)
Procedure, shortened: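 qRT-PCR mRNA read-out (TaqMan, Fluidigm array), normalised to three housekeeping genes; HepaRG cells, 48 h exposure, 8-pt half-log series from 100 uM, 0.5% DMSO vehicle; bidirectional curve fit vs DMSO baseline.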

[5] = read-out: Interleukin 6 (IL6), IL6 (gene 3569); assay: LTEA_HepaRG_IL6: Life Technologies and Expression Analysis (LTEA) Assay for Interleukin 6 (IL6) using HepaRG (AID 2283509)
Procedure, shortened: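 HepaRG cells exposed in duplicate for 48 h to eight half-log concentrations, top 100 uM, in 0.5% DMSO serum-free induction medium. mRNA measured by qRT-PCR, normalized to ACTB, GAPDH and POLR2A. Bidirectional fit versus DMSO.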

[6] = read-out: Interleukin 6 Receptor (IL6R), IL6R (gene 3570); assay: LTEA_HepaRG_IL6R: Life Technologies and Expression Analysis (LTEA) Assay for Interleukin 6 Receptor (IL6R) using HepaRG (AID 2283510)
Procedure, shortened: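 Readout is IL6R transcript level by TaqMan qRT-PCR, normalized to three housekeeping genes and fitted bidirectionally against 0.5% DMSO controls. Human HepaRG cells received chemicals for 48 h in serum-free induction medium, highest concentration 100 uM.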

[7] = read-out: Potassium channel subfamily K member 1 (KCNK1), KCNK1 (gene 3775); assay: LTEA_HepaRG_KCNK1: Life Technologies and Expression Analysis (LTEA) Assay for Potassium channel subfamily K member 1 (KCNK1) using HepaRG (AID 2283511)
Procedure, shortened: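 Differentiated HepaRG cells, 48 h exposure in serum-free induction medium with 0.5% DMSO; 8 concentrations, half-log from 100 uM, duplicate. KCNK1 mRNA by qRT-PCR, normalized to ACTB, GAPDH, POLR2A; bidirectional fit vs DMSO.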

[8] = read-out: Keratin 19 (KRT19), KRT19 (gene 3880); assay: LTEA_HepaRG_KRT19: Life Technologies and Expression Analysis (LTEA) Assay for Keratin 19 (KRT19) using HepaRG (AID 2283512)
Procedure, shortened: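 HepaRG, 48 h chemical exposure, 8-pt half-log CRC from 100 uM, 0.5% DMSO vehicle, duplicates. Readout: TaqMan qRT-PCR of KRT19 mRNA, housekeeping-normalized (ACTB/GAPDH/POLR2A). Bidirectional fit vs DMSO baseline.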

[9] = read-out: JUN Transcription Factor, JUN (gene 3725); assay: LTEA_HepaRG_JUN: Life Technologies and Expression Analysis (LTEA) Assay for JUN Transcription Factor using HepaRG (AID 2283513)
Procedure, shortened: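 Cells plated 48 h, medium switched to serum-free induction medium, then dosed 48 h (100 uM top, half-log dilutions, 0.5% DMSO). RNA isolated; JUN measured by qRT-PCR against three housekeeping genes; gain or loss fitted relative to DMSO.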

[10] = read-out: Lipase C (LIPC), LIPC (gene 3990); assay: LTEA_HepaRG_LIPC: Life Technologies and Expression Analysis (LTEA) Assay for Lipase C (LIPC) using HepaRG (AID 2283514)
Procedure, shortened: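 HepaRG cells, 48 h after plating, treated in duplicate for 48 h in serum-free induction medium over 8 half-log concentrations from 100 uM, 0.5% DMSO. LIPC mRNA by TaqMan qRT-PCR normalized to ACTB/GAPDH/POLR2A; bidirectional fit versus DMSO.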

Structure (SMILES) | outcome [1] | outcome [2] | outcome [3] | outcome [4] | outcome [5] | outcome [6] | outcome [7] | outcome [8] | outcome [9] | outcome [10] | AC50 [1] | AC50 [10] | AC50 [8] | AC50 [2]
OCc1ccccc1 | inactive | inactive | inactive | inactive | inactive | inactive | inactive | inactive | inactive | inactive | – | – | – | –
COS(C)(=O)=O | inactive | inactive | inactive | inactive | inactive | inactive | inactive | inactive | inactive | inactive | – | – | – | –
O=C(O)c1cccc(C(=O)O)c1 | inactive | inactive | inactive | inactive | inactive | inactive | inactive | inactive | inactive | inactive | – | – | – | –
Cc1nc(-c2ccccn2)ncc1C(=O)Nn1cc(C)c2cc(F)ccc21 | – | inactive | inactive | inactive | inactive | inactive | inactive | inactive | inactive | – | 65.1 µM (active) | 50 µM (active) | – | –
CCCCC(CC)C(=O)OCCOCCOCCOC(=O)C(CC)CCCC (stereo not given) | inactive | inactive | inactive | inactive | inactive | inactive | inactive | inactive | inactive | inactive | – | – | – | –
O=c1[nH]cnc2c1ncn2[C@H]1CC[C@@H](CO)O1 | inactive | inactive | inactive | inactive | inactive | inactive | inactive | inactive | inactive | inactive | – | – | – | –
OCCNCCO | inactive | inactive | inactive | inactive | inactive | inactive | inactive | – | inactive | inactive | – | – | 50 µM (active) | –
CCCCCCCCCC | inactive | inactive | inactive | inactive | inactive | inactive | inactive | inactive | inactive | inactive | – | – | – | –
CCOc1ccc2[nH]cc(C(=O)NCc3ccccc3)c(=O)c2n1 | inactive | – | inactive | inactive | inactive | inactive | inactive | – | inactive | inactive | – | – | 12.1 µM (active) | 15.8 µM (active)
O=S1(=O)CCCO1 | inactive | inactive | inactive | inactive | inactive | inactive | inactive | inactive | inactive | inactive | – | – | – | –
CCCCOC(=O)c1ccccc1 | inactive | inactive | inactive | inactive | inactive | inactive | inactive | inactive | inactive | inactive | – | – | – | –
CC(C)CCCCCCOC(=O)C1CCCCC1C(=O)OCCCCCCC(C)C (stereo not given) | inactive | inactive | inactive | inactive | inactive | inactive | inactive | inactive | inactive | inactive | – | – | – | –
CC[C@H](C)C(=O)O[C@H]1C[C@H](O)C=C2C=C[C@H](C)[C@H](CC[C@@H](O)C[C@@H](O)CC(=O)O)[C@H]21 | inactive | inactive | inactive | inactive | inactive | inactive | inactive | inactive | inactive | inactive | – | – | – | –
NC(N)=O | inactive | inactive | inactive | inactive | inactive | inactive | inactive | inactive | inactive | inactive | – | – | – | –
CCCCCCCCN(C)C | inactive | inactive | inactive | inactive | inactive | inactive | inactive | inactive | inactive | inactive | – | – | – | –
c1ccc2ncccc2c1 | inactive | inactive | inactive | inactive | inactive | inactive | inactive | inactive | inactive | inactive | – | – | – | –
OC[C@H]1O[C@@](CO)(O[C@H]2O[C@H](CO)[C@@H](O)[C@H](O)[C@H]2O)[C@@H](O)[C@@H]1O | inactive | inactive | inactive | inactive | inactive | inactive | inactive | inactive | inactive | inactive | – | – | – | –
